The panel holds about 83,000 compounds, 20% with a hit somewhere; the sample as a whole holds those more often.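 How to read the values: 0–100, growth inhibition (40 = 60% inhibited); 0, no net growth; -100 to 0, cell death (-40 = 40% of starting cells died; -100 = all dead).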 Calls of active or inactive are those of the source.
What follows are compounds tested on BT-549 breast (assay: NCI-60 one-dose screen, 48 h (100 = growth as untreated, 0 = no growth, -100 = all killed)). Settings: 10 µM unless noted.
Protocol: Growth inhibition of the BT-549 human tumor cell line is measured as a screen for anti-cancer activity. Cells are grown in 96 well plates and exposed to the test compound for 48 hours. Compounds are tested at a single concentration, which is 10^-5 M for most compounds. The reported endpoint is percent growth (GI% or GIPRCNT), where numbers from 0 - 100% represent growth inhibition, and numbers from -100% - 0 represent cell death. For example, a value of 40 represents 60% growth inhibition. A value of 0 means no net growth occurred over the course of the experiment. A value of -40 indicates 40% of cells at the beginning of the experiment died by the end of the experiment. A value of -100 means all cells are dead at the end of the experiment.
NCI-60 Human Tumor Cell Lines Screen was performed using the standard one-dose NCI protocol, which is described in more detail at https://dtp.cancer.gov/discovery_development/nci-60/default.htm.
Compounds with GIPRCNT values below 10 were considered active. Activity score was based on GIPRCNT using the following formula: […]
Score is 0 for GIPRCNT values of 100 or above, 50 for GIPRCNT values of 0, and 100 for GIPRCNT values of -100.
`O=c1[nH]c2c(ccc3cnccc32)c2c1CCC2` was tested, and the growth was -51.7% (active). In the case of `COc1ccc2[nH]c(-c3ccccc3)c(/C=C(\C#N)S(=O)(=O)c3ccccc3)c2c1`, the growth is reported as 64.5% (inactive). With `CC(C)n1cnc2c(Nc3cccc(Cl)c3)nc(N[C@H]3CCCC[C@@H]3N)nc21` the growth was 63% (inactive). `COc1cc(C2CC(c3ccc(N(C)C)cc3)=NN2C(C)=O)cc(OC)c1OC` (stereo not given) was tested, and the growth was 45.1% (inactive). `NCCOc1ncccc1/C=C1\C2C=CC=CC2C2C=CC(F)=CC12` (stereo not given) was tested, and the growth was 84.7% (inactive). For `CC(C)C(=O)Nc1ccc(-c2nc(-c3cccc(OCCN4CCOCC4)c3)c(-c3ccnc(Br)c3)[nH]2)cc1`, the growth was 56.4% (inactive). In the case of `COc1ccc(S(=O)(=O)n2c3ccccc3n3ncc(-c4nnc(C)o4)c23)cc1`, the growth is reported as 49.5% (inactive). In the case of `Fc1cc(-c2nnc3sc(-c4ccc(Cl)cc4Cl)nn23)c(Cl)cc1Cl`, the growth is reported as 79.4% (inactive). With `CN(C)CCN1CCN(c2ncccc2C2Nc3ccccc3-n3cccc32)CC1` (stereo not given) the growth was 92.3% (inactive). In the case of `COc1cccc2c(=O)c3c(sc12)c(NCCCN)nc1ccccc13`, the growth is reported as 90.4% (inactive). In the case of `COc1ccc(-c2cc(-c3cc(OC)c(OC)c(OC)c3)nc(N3CCOCC3)c2C#N)cc1`, the growth is reported as 128% (inactive). For `COc1ccc(C(=O)n2nc(-c3ccccc3)nc2N)cc1OC`, the growth was 94.6% (inactive). For `C=C1CC[C@@]2(C#N)[C@H]3[C@H](CC[C@@H]2C)[C@@H](C)C[C@@H](CC(C)(C)C#N)[C@H]13`, the growth was 50.4% (inactive). `Nc1nc(Cl)cc(=O)n1Cc1ccccc1` was tested, and the growth was 102% (inactive). For `CCCC1CCC(O)(C(C)(O)C(=O)NC2C(=O)N3NCCCC3C(=O)N(O)C(C)C(=O)N3NCCCC3C(=O)N3NCC(O)CC3C(=O)NC(C)C(=O)OC2C(C)C)OC1CC` (stereo not given), the growth was -67.3% (active). `N[C@@H](Cc1ccccc1)[C@@H](O)C(=O)NCc1ccc(F)cc1` was tested, and the growth was 105% (inactive). `COC1=C(C)C(=O)c2c(c(CCCl)c3n2CCC3OC(C)=O)C1=O` (stereo not given) was tested, and the growth was -48.2% (active). `Cc1cccc2c(=O)c3c(sc12)c(NCc1ccccc1)nc1ccccc13` was tested, and the growth was 101% (inactive). In the case of `CCOC(=O)c1cn2ncnc(Oc3ccc(NC(=O)NCCN(C)C)c(Cl)c3)c2c1C`, the growth is reported as 77.8% (inactive). In the case of `O=C(O)CCC(=O)Nc1nnc(-c2ccccc2)s1`, the growth is reported as 102% (inactive). In the case of `Cc1ccc(-c2nc(N3CCN(C(=O)c4ccc(OC(F)(F)F)cc4)CC3)c3ccccc3n2)cc1`, the growth is reported as 91.9% (inactive). In the case of `COc1nc2ccccc2cc1-c1nc2c(cnn2-c2ccc(Br)cc2)c(=O)[nH]1`, the growth is reported as 50% (inactive). With `O=C(CCN1C(=O)/C(=C/c2ccc(O)cc2)SC1=S)Nc1ccc(Cl)cc1` the growth was 99.8% (inactive). With `Cc1nc2ccccc2n1-c1ncnc2c1CC(C)c1ccccc1N2C` (stereo not given) the growth was 92.3% (inactive). `COc1cccc(-c2nn(-c3ccccc3)cc2-c2ccnc(N3CCOCC3)c2)c1` was tested, and the growth was 87.9% (inactive). In the case of `c1cc(-c2nnc(SSc3ncnc4nc[nH]c34)o2)ccn1`, the growth is reported as 51.7% (inactive). In the case of `O=C(Oc1cccc2ccccc12)Oc1cccc2ccccc12`, the growth is reported as 98.9% (inactive). With `Cn1cc(C(=O)c2nc(-c3cn(C)c4ccc(F)cc34)no2)c2cc(F)ccc21` the growth was 106% (inactive). With `Cc1cccc(NCc2cn(-c3ccc(C(=O)O)cc3)nc2-c2ccc(C(=O)O)cc2)n1` the growth was 104% (inactive). With `O=c1c2cc(F)ccc2sc2c(NCCCNCCO)nc3ccc(F)cc3c12` the growth was 83.9% (inactive). For `COc1cc(C(=O)N/N=C/c2cc3cc(OCc4ccccc4)ccc3nc2OC)cc(OC)c1OC`, the growth was 73.4% (inactive). With `COc1cc(C(=O)c2cc(C)c3[nH]c4ccc(O)cc4c3c2C)cc(OC)c1OC` the growth was -1.57% (active). In the case of `O=C(Nn1c(NCC(=O)N2c3ccccc3Sc3ccccc32)nnc1-c1ccc(O)cc1)c1ccccc1`, the growth is reported as 98.4% (inactive). For `Cc1ccc(-c2nc(N3CCN(C(=O)Nc4ccc(Cl)c(C(F)(F)F)c4)CC3)c3ccccc3n2)cc1`, the growth was 93.6% (inactive). For `CNCCCC12CCC(c3ccccc31)c1ccccc12`, the growth was 78.3% (inactive). `Cc1ccc(-c2nc3c(c(-c4ccccc4)nn3-c3ccccc3)c(-c3ccc(O)cc3)c2C#N)cc1` was tested, and the growth was 76.8% (inactive). In the case of `C/C(=C\C(=O)c1ccc(Cl)cc1)c1ccc(Cl)cc1`, the growth is reported as 103% (inactive). `Oc1ccc(Cl)cc1Cc1cc(Cl)cc(Cl)c1O` was tested, and the growth was -11.4% (active). With `CC(=O)c1ccc(Nc2nc(C(C)=O)c(C)s2)cc1` the growth was 105% (inactive). For `O=c1c2cccc(F)c2sc2c(NCCCNCCO)nc3ccccc3c12`, the growth was 72.6% (inactive).

— PubChem BioAssay (NCI)
